Data on 97 molecules can be found in PubChem BioAssay AID1619 (SRMLSC, 2009).

In all, about 220,000 compounds went through this assay and about 830 (0.38%) were called active.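 Rule for the calls: active = compound inhibiting the enzyme by more than half at any dose during confirmatory dose-response retesting; inconclusive = strong single-dose inhibitors picked by rank but not retested; inactive = the rest.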 Not all results are given here. Entries with a potency or affinity are not part of this list.

The assay deals with Leucine aminopeptidase (Plasmodium falciparum (isolate 3D7)) (UniProt Q8IL11). The assay can be described thus: P. falciparum M17LAP inhibitors, primary screen, biochemical, fluorogenic H-Leu-NHMec substrate, 1536-well (AID 1619).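 Note: plate controls were full reaction with DMSO carrier for no effect and no enzyme background for full effect.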 The note with it: recombinant M17LAP, H-Leu-NHMec fluorogenic kinetic assay; at 30 µM; active compounds read high.
Sequence of Leucine aminopeptidase (Plasmodium falciparum (isolate 3D7)) (Q8IL11 whole entry, looked up): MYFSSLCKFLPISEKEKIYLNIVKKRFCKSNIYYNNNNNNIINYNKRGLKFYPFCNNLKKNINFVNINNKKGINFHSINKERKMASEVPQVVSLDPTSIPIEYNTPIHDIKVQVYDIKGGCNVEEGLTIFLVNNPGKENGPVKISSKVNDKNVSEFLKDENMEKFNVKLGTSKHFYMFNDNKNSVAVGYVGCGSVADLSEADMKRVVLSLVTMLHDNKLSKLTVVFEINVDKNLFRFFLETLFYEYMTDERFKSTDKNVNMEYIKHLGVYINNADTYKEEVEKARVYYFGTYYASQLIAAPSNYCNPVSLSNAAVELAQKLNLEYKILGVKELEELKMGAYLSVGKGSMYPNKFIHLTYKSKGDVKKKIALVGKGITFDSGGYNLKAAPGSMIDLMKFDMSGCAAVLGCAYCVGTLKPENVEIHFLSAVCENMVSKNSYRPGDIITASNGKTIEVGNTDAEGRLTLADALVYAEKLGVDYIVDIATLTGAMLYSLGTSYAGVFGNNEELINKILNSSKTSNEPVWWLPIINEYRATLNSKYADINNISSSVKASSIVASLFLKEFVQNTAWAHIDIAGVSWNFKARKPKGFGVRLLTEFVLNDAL
By inhibition is commonly meant the relative decrease from the control value, in per cent. As to `Cc1c(NC(=O)CN2C(=O)c3cccc4cccc2c34)c(=O)n(-c2ccccc2)n1C`, the inhibition is 29.2% (inactive).
As for `COc1cccc(CNC(=O)C2CCC(CNc3c(N4CCC(C)CC4)c(=O)c3=O)CC2)c1` (configuration not stated), the figure is -8.13% (inactive).
As for `O=C(CCc1ccccc1)NNC(=S)Nc1ccc(F)cc1`, the inhibition is 5.08% (inactive).
Consider `CC(C)(C)Sc1ccc(/C=N/O)cc1[N+](=O)[O-]`, for which the inhibition was -1.67% (inactive).
As for `N=C1/C(=C/c2cccs2)C(=O)N=C2SN=C(SCc3ccccc3)N12`, the inhibition was 14.2% (inactive).
`CC(C)CSC1=NSC2=NC(=O)/C(=C\c3cccs3)C(=N)N12`: the inhibition was 9.74% (inactive).
As to `O=C(CN1CCc2ccccc2C1)N1CCN(S(=O)(=O)c2ccccc2)CC1`, the inhibition is 7.42% (inactive).
As for `CCOc1ccc2nc(NC(=O)C(NS(=O)(=O)c3cccc4nsnc34)C(C)C)sc2c1` (configuration not stated), the inhibition was -8.83% (inactive).
On to `CC1(C)Cc2sc3c(=O)[nH]c(=S)[nH]c3c2CO1`, for which the inhibition was 6.75% (inactive).
Take `CCCSc1nc2c3c(sc2c(=O)[nH]1)CC(C)(CC)OC3` (configuration not stated): the inhibition was -0.94% (inactive).
As to `CCOC(=O)c1c(NC(=O)/C=C/C(=O)O)sc(C)c1-c1ccc(C)c(C)c1`, the inhibition is 8.96% (inactive).
As to `COC(=O)c1c(NC(=O)/C=C/C(=O)O)sc(C)c1-c1ccc(C)cc1`, the inhibition is 14.7% (inactive).
As for `COCCNc1nc2nonc2nc1N1C[C@H]2CC[C@H]1C2`, the inhibition was 8.08% (inactive).
To `COc1ccc(N2CCN(CCCNC(=O)C3(S(=O)(=O)c4ccc(Cl)cc4)CC3)CC2)cc1` belongs 16% (inactive).
For `COc1cc(NC(=O)CN2CCN(Cc3ccc4c(c3)OCO4)CC2)cc(OC)c1`, the inhibition was 19.9% (inactive).
As for `Cc1ccc(NC(=O)C2CCCCC2C(=O)O)cc1Cl` (configuration not stated), the inhibition is 77.4% (inactive).
For the molecule `O=C(O)C1CCCCC1C(=O)Nc1ccc(Cl)cc1` (configuration not stated), the inhibition is 54.6% (inactive).
As for `Cc1ccc(NC(=O)C2CCCCC2C(=O)O)cc1C` (configuration not stated), the figure is 16.6% (inactive); as for `O=C(Nc1ccc2c(c1)CCC2)C1CCCO1` (configuration not stated), 6.84% (inactive).
To `O=C(NNC(=O)C1CC=CCC1C(=O)O)c1ccc(Cl)cc1` (configuration not stated) belongs 7.35% (inactive).
Take `Cc1onc(-c2ccccc2Cl)c1C(=O)Nc1ccccc1C(=O)NC(C)C`: the inhibition was 9.44% (inactive).
For `COc1cc(C(=O)NC(C)c2cnn(-c3ccccc3C)c2C)cc(OC)c1OC` (configuration not stated), the inhibition was 5.89% (inactive).
Regarding `COC(=O)c1c(NC(=O)CSc2ncnc3[nH]ncc23)sc2c1CCC2`, the inhibition is 33% (inactive).
To `CN(C)S(=O)(=O)c1cccc(CSc2cccc[n+]2[O-])c1` belongs -1.76% (inactive).
Turning to `Cc1ccc2cc(CCNC(=O)C(=O)c3c[nH]c4ccccc34)c(=O)[nH]c2c1`, the inhibition was -4.94% (inactive).
To `COC(=O)c1cc(Cl)c(NC(=O)c2cc3ccccc3o2)cc1OC` belongs -2.34% (inactive); to `O=C(c1ccc(Br)cc1)c1cc(-c2ccccn2)c(N2CCOCC2)s1`, 5.58% (inactive).
As for `Cc1csc2c(SCC(=O)NNS(=O)(=O)c3cccc(C(F)(F)F)c3)ncnc12`, the figure is -12.4% (inactive); as for `CC1(OC(=O)C2CCCC2)C(=O)C=C2C=C(c3ccsc3)N(c3ccccc3)C=C2C1=O` (configuration not stated), -5.77% (inactive).
As for `O=C(OCCN1C(=O)c2ccccc2C1=O)c1ccco1`, the inhibition is 15.3% (inactive).
Turning to `CCN1CCN(Cc2ccc(NC(=O)Nc3ccccc3)cc2)CC1`, the inhibition was 50.7% (inactive).
As for `CCN1CCN(Cc2ccc(NC(=O)Nc3ccccc3OC)cc2)CC1`, the figure is -5.76% (inactive); as for `COc1ccc(NC(=O)Nc2ccc(C(=O)N3CCOCC3)cc2)c(OC)c1`, -5.93% (inactive).
As for `Cc1ccc(NC(=O)Nc2ccc(C(=O)N3CCOCC3)cc2)cc1`, the figure is 41% (inactive); as for `CC(=O)Nc1cccc(C(=O)/C=C/c2ccco2)c1`, 17.6% (inactive); as for `O=C(O)c1ccccc1/C=N/N1CCN(C2c3ccccc3-c3ccccc32)CC1`, -1.62% (inactive).
Take `Brc1ccc(C2=Nn3c(nnc3-c3n[nH]c4c3CCC4)SC2)cc1`: the inhibition was 6.03% (inactive).
On to `CCn1c(O)c(N=N)c2ccccc21`, for which the inhibition is 12.4% (inactive).
For the molecule `O=C(N/N=C/c1coc2ccccc2c1=O)c1ccccc1`, the inhibition was 11.9% (inactive).
Take `O=C(N/N=C/c1coc2ccccc2c1=O)c1cc(O)cc(O)c1`: the inhibition is 29.1% (inactive).
As for `Cc1c(C(=O)N2CCCC2)sc(NC(=O)c2cccc(Cl)c2)c1C#N`, the figure is 18.9% (inactive); as for `O=C(CSc1ccccc1C(=O)O)NCc1ccccc1`, 17.3% (inactive).
Regarding `Cc1ccc(SCC(=O)NCCC2=CCCCC2)cc1`, the inhibition was -5.26% (inactive).
Regarding `O=C(COC(=O)c1cccnc1Cl)NCCC1=CCCCC1`, the inhibition is 3.53% (inactive).
Turning to `O=C(COC(=O)c1cccnc1SCC(=O)NCc1ccccc1)NCc1ccccc1`, the inhibition is 5.78% (inactive).
With `O=C(CSc1ncccn1)NCc1ccc(F)cc1`, the inhibition is 2.25% (inactive).
Consider `O=C(CSc1ccccc1C(=O)O)NCc1ccco1`, for which the inhibition was 16.5% (inactive).
With `Cc1cccc2cc(C(c3nnnn3Cc3ccccc3)N3CCN(c4ccccc4)CC3)c(=O)[nH]c12` (configuration not stated), the inhibition was 2.86% (inactive).
Consider `COc1ccc(N2C(=O)CC(SCCc3nc4ccccc4[nH]3)C2=O)cc1` (configuration not stated), for which the inhibition was 5.58% (inactive).
Regarding `CC1=C(C(=O)NCc2ccccc2)C(c2cccs2)n2ncnc2N1` (configuration not stated), the inhibition was -3.95% (inactive).
As to `O=C(NNC(=S)Nc1ccccc1)Nc1ccccc1`, the inhibition was 9.53% (inactive).
Turning to `COCCNC(=O)/C(C#N)=C/c1ccc(C)o1`, the inhibition was 23.4% (inactive).
Regarding `N#C/C(=C\c1ccc(N2CCOCC2)o1)C(=O)NC1CCCCC1`, the inhibition is 48.6% (inactive).
For the molecule `N#C/C(=C/c1ccc(N2CCOCC2)o1)C(=O)Nc1ccccc1`, the inhibition was 11.7% (inactive).
As for `N#C/C(=C\c1ccc(N2CCOCC2)o1)C(=O)NCCc1ccccc1`, the figure is 10.1% (inactive); as for `N#C/C(=C\c1ccc(N2CCOCC2)o1)C(=O)Nc1ccc(O)cc1`, 43.7% (inactive).
`N#C/C(=C\c1ccc(N2CCOCC2)o1)C(=O)NCC1CCCO1` (configuration not stated): the inhibition was 51% (inactive).
For `CCN1CCN(Cc2ccc(NC(=O)c3cc(NC(=O)C4=NN(c5ccccc5)C(=O)C4)cc(OC)c3)cc2C(F)(F)F)CC1`, the inhibition was 6.5% (inactive).
As for `CCn1c(SCC(=O)OCc2ccccc2)nnc1-c1ccco1`, the figure is 4.57% (inactive).
`CCOC(=O)COc1ccccc1/C=C1/NC(=O)NC1=O`: the inhibition was -4.69% (inactive).
On to `CCOC(=O)c1c(C)[nH]c(C(=O)OCC(=O)Nc2ccc(OCC)cc2)c1C`, for which the inhibition is -8.26% (inactive).
In the case of `COc1ccc(C(C)C)cc1S(=O)(=O)n1ccnc1C`, the inhibition was -18.1% (inactive).
Take `COC1=Cc2c(ccc3ccc(=O)oc23)OC1(C)C`: the inhibition was -5.99% (inactive).
As for `CCC(Sc1nc(-c2ccccc2)cc(=O)[nH]1)C(=O)O` (configuration not stated), the inhibition was 10% (inactive).
As for `CC(Sc1nc(-c2ccccc2)cc(=O)[nH]1)C(=O)O` (configuration not stated), the inhibition is 22.4% (inactive).
As to `COc1cccc(CNC(=O)CN2C(=O)CSc3ccc(S(=O)(=O)N4CCCC4)cc32)c1`, the inhibition was 1.2% (inactive).
Turning to `COc1ccc(C(=O)NCC(=O)OCC(=O)Nc2c(C)n(C)n(-c3ccccc3)c2=O)cc1`, the inhibition is 5.29% (inactive).
As for `COc1ccc(CNc2nn[nH]n2)cc1OC`, the figure is 26.5% (inactive); as for `c1ccc(COc2ccccc2CNc2nn[nH]n2)cc1`, 6.74% (inactive); as for `COc1ccc(/C=N/NC(=S)N[C@H]2CC3CCC2C3)cc1` (some centres not stated), 3.46% (inactive).
Take `COc1ccc(C(=O)Nc2nc3cc(OC)c(OC)cc3c(=O)[nH]2)cc1`: the inhibition is 0.22% (inactive).
As for `CC1CCC2(CC1)NC(=O)N(CC(=O)N1CCN(S(=O)(=O)c3ccccc3)CC1)C2=O` (configuration not stated), the figure is 5.42% (inactive); as for `CS(=O)(=O)CCC(C(=O)N1CCOCC1)N1C(=O)c2cc(Cl)c(Cl)cc2C1=O` (configuration not stated), 6.46% (inactive).
Turning to `COc1cccc(Nc2ncnc3ccccc23)c1`, the inhibition is 13.6% (inactive).
As for `Cc1cccc(Nc2ncnc3ccccc23)c1`, the figure is 19.2% (inactive); as for `Cc1cccc(Nc2ncnc3ccc(Br)cc23)c1`, 5.43% (inactive).
In the case of `COc1cccc(Nc2ncnc3c2cnn3C)c1`, the inhibition was 16.4% (inactive).
To `CCN1C(=O)/C(=C\c2nc3ccccc3c(=O)n2-c2ccccc2)c2ccccc21` belongs -3.98% (inactive); to `CCOC(=O)c1cnc2c(C)c(Cl)ccc2c1Nc1ccc(S(=O)(=O)Nc2ncccn2)cc1`, -6.24% (inactive); to `CC(=O)NC(O)C(=O)c1ccco1` (configuration not stated), 3.51% (inactive).
`C=CCn1c(SCC(=O)Nc2c(C)cccc2C)nnc1-c1ccncc1`: the inhibition was -1.77% (inactive).
As for `COc1ccc(C(=O)COC(=O)C2CCC(=O)N2)cc1` (configuration not stated), the inhibition is -3.64% (inactive).
As for `Cc1ccc2nc(SCCC(=O)O)cc(C)c2c1`, the figure is 43.9% (inactive); as for `Cc1cc(C)nc(Nc2n[nH]c(-c3ccccc3Br)n2)n1`, -2.55% (inactive); as for `Nc1nc(-c2ccccc2Br)cs1`, -3.14% (inactive).
Consider `CC(C)CC(C(=O)O)N1C(=O)[C@@H]2[C@H](C1=O)[C@@H]1C[C@H]2C(Br)C1Br` (some centres not stated), for which the inhibition is 42.5% (inactive).
Consider `Cc1[nH]n(-c2ncc(-c3ccccc3)s2)c(=O)c1C(c1ccc(Cl)cc1)C(C#N)C#N` (configuration not stated), for which the inhibition is 21.9% (inactive).
Consider `Cc1[nH]n(-c2ncc(-c3ccccc3)s2)c(=O)c1C(c1ccc(Br)cc1)C(C#N)C#N` (configuration not stated), for which the inhibition is 6.12% (inactive).
As to `O=C(COC(=O)Cc1c[nH]c2ccccc12)Nc1ccccc1`, the inhibition is 0.86% (inactive).
`CC(C)(C)c1ccc(C(=O)C2CCCN(C(=O)C3CCOCC3)C2)cc1` (configuration not stated): the inhibition was -15.1% (inactive).
With `O=C(CN1CCC(n2nnc3cc(C(F)(F)F)ccc32)CC1)N1CCc2ccccc21`, the inhibition was 10.6% (inactive).
In the case of `O=C(CN1C(=O)c2ccccc2S1(=O)=O)NCCC1=CCCCC1`, the inhibition was 43.9% (inactive).
As for `O=C(CN1C(=O)c2ccccc2S1(=O)=O)Nc1ccccc1C(=O)NCc1ccco1`, the figure is 23.5% (inactive).
For the molecule `CC(C)(C)SCCNC(=O)CN1C(=O)c2ccccc2S1(=O)=O`, the inhibition was 32.2% (inactive).
`Cc1ccc(CSCCNC(=O)CN2C(=O)c3ccccc3S2(=O)=O)cc1`: the inhibition is 46.9% (inactive).
`Cc1ccc(SCCNC(=O)CN2C(=O)c3ccccc3S2(=O)=O)cc1`: the inhibition is 54.1% (inactive).
`COc1ccc(CCNC(=O)CN2C(=O)c3ccccc3S2(=O)=O)cc1`: the inhibition is 34.7% (inactive).
